This is part of a sample that, as a whole, favours compounds with a hit. Of some 79,000 tested, about 15% had one in any assay. Values without a mark were called inactive. Activity calls are given as the source filed them. Rule as the data show it: active = growth inhibition above about 70%; inactive = the rest. Where a SMILES comes first, the peptide text is derived from it. [ ]: non-standard residue; d: D form. ξ: configuration not given here. ξPhe(4-N(CH2CH2Cl)2) = NC(Cc1ccc(N(CCCl)CCCl)cc1)C(=O)O; Aad = N[CH](CCCC(=O)O)C(=O)O
Experiments:
[1] = NCI Yeast Anticancer Drug Screen. Data for the rad50 strain (AID 155);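 also: 0% = growth of vehicle-only cultures of the same strain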; details: S. cerevisiae rad50 strain growth inhibition; at 50.0 µM; active compounds read high
Method in brief: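 Cells are treated with compound, grown, and their growth is then scored against vehicle-only cultures of the same repair-deficient yeast strain.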

[2] = NCI Yeast Anticancer Drug Screen. Data for the mec2-1 strain (AID 157); details: S. cerevisiae mec2-1 strain, at 50.0 µM, active compounds read high
Method in brief: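 Readout is yeast growth inhibition, normalised to vehicle-treated controls, in the mec2-1 strain exposed to compound.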

[3] = NCI Yeast Anticancer Drug Screen. Data for the sgs1 mgt1 strain (AID 161);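 also: 0% = growth of cultures given vehicle only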; details: S. cerevisiae sgs1 mgt1 strain, at 50.0 µM, active compounds read high
Method in brief: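 Yeast cells carrying a defined DNA-repair defect were exposed to test compounds. Growth inhibition was measured relative to vehicle-treated controls.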

[4] = NCI Yeast Anticancer Drug Screen. Data for the cln2 rad14 strain (AID 165);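 also: 0% = growth equal to vehicle treated cultures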; details: S. cerevisiae cln2 rad14 strain, at 50.0 µM, active compounds read high
Method in brief: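 Relative to vehicle controls, growth inhibition of compound-treated cln2 rad14 yeast was recorded.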

[5] = NCI Yeast Anticancer Drug Screen. Data for the bub3 strain (AID 167); details: S. cerevisiae bub3 mutant strain, at 50.0 µM, active compounds read high
Method in brief: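 Part of a panel of yeast mutants defective in DNA damage repair or cell cycle regulation. Each strain is grown with compound, and inhibition is calculated relative to solvent-treated cultures.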

[6] = NCI Yeast Anticancer Drug Screen. Data for the mlh1 rad18 strain (AID 175); details: S. cerevisiae mlh1 rad18 strain growth inhibition; at 50.0 µM; active compounds read high
Method in brief: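 Test agents were incubated with a yeast strain of defined genotype (DNA damage repair defect). Inhibition of growth was derived by comparison with vehicle-exposed cultures.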

With `N#CC(C#N)=Cc1ccccc1[N+](=O)[O-]` the growth inhibition [1] was 41.9%, the growth inhibition [2] was 17.2% and the growth inhibition [3] was 8.3%. It also gave a growth inhibition [4] of 25.6%, a growth inhibition [5] of 39.8% and a growth inhibition [6] of 29.7%.
With `Clc1cccc(Cl)c1NC1=NCCS1` the growth inhibition [1] was -11.7%, the growth inhibition [2] was -20.8% and the growth inhibition [3] was 12.7%. For the same molecule, the growth inhibition [4] was 6.1%, the growth inhibition [5] was -2.25% and the growth inhibition [6] was 6.45%.
`COc1cc2c(cc1OC)C13CCN4CC5=CCOC6CC(=O)N2C1C6C5CC43O` (configuration not stated) gave a growth inhibition [1] of -13.9%, a growth inhibition [2] of -30.9% and a growth inhibition [3] of -8.05%. It also gave a growth inhibition [4] of 8.55%, a growth inhibition [5] of -4.2% and a growth inhibition [6] of -47.4%.
With `COC(N)=O` the growth inhibition [1] was -15.6%, the growth inhibition [2] was -10.2% and the growth inhibition [3] was -16.9%. For the same molecule, the growth inhibition [4] was -15.9%, the growth inhibition [5] was -2.6% and the growth inhibition [6] was -8.3%.
Work on `CC(=O)C(Sc1ccccc1[N+](=O)[O-])C(C)=O.[Co]` yielded a growth inhibition [1] of 33.2%, a growth inhibition [2] of 9.5% and a growth inhibition [3] of 4.75%. The growth inhibition [4] was -1.3%, the growth inhibition [5] was 6.45% and the growth inhibition [6] was 15.8%.
For `CC1OC(OC2C(O)C(O)C(O)C(O)C2O)C(N)CC1N=C(N)C(=O)O` (configuration not stated), the growth inhibition [1] was 12.5%, the growth inhibition [2] was 3.6% and the growth inhibition [3] was -18.1%. It also gave a growth inhibition [4] of -34.5%, a growth inhibition [5] of -0.35% and a growth inhibition [6] of 23.6%.
With `O=C1Nc2ccccc2C12CNCS2` (configuration not stated) the growth inhibition [1] was 5.7%, the growth inhibition [2] was 4.55% and the growth inhibition [3] was -8.6%. It also gave a growth inhibition [4] of -23.4%, a growth inhibition [5] of -12.8% and a growth inhibition [6] of 8.2%.
For `Oc1cccc(-c2ccccc2)c1`, the growth inhibition [1] was 20.5%, the growth inhibition [2] was 17.2% and the growth inhibition [3] was 20.3%. For the same molecule, the growth inhibition [4] was 5.35%, the growth inhibition [5] was 30.1% and the growth inhibition [6] was 21.2%.
Molecule `Nc1cccnc1` has a growth inhibition [1] of -29.1%, a growth inhibition [2] of -35.5% and a growth inhibition [3] of 23.8%. The growth inhibition [4] was -1.55%, the growth inhibition [5] was -23.6% and the growth inhibition [6] was -5.65%.
In the case of `COc1ccc(/C=C(/C)[N+](=O)[O-])cc1OC`, the growth inhibition [1] was 99.3% (active), the growth inhibition [2] was 99.7% (active) and the growth inhibition [3] was 99.3% (active). For the same molecule, the growth inhibition [4] was 97.2% (active), the growth inhibition [5] was 99.7% (active) and the growth inhibition [6] was 99.5% (active).
Molecule `Cc1ccc(OP(=O)(Oc2ccc(C)cc2)Oc2ccc(C)cc2)cc1.Cc1ccc(OP(=O)(Oc2ccc(C)cc2)Oc2ccc(C)cc2)cc1.[Cl][Cr]([Cl])[Cl]` has a growth inhibition [1] of -1.05%, a growth inhibition [2] of -3.05% and a growth inhibition [3] of -2.1%. For the same molecule, the growth inhibition [4] was -7%, the growth inhibition [5] was 0.9% and the growth inhibition [6] was 4.45%.
In the case of `CC1(C)c2ccccc2C(c2ccccc2)(c2ccccc2)[N+]1(C)C`, the growth inhibition [1] was 63.4%, the growth inhibition [2] was 33.7% and the growth inhibition [3] was 52.2%. It also gave a growth inhibition [4] of 21.7%, a growth inhibition [5] of 22.2% and a growth inhibition [6] of 49%.
Molecule `COC(=O)C1C(=O)NC2(C)CC1c1ccccc1O2` (configuration not stated) has a growth inhibition [1] of -28%, a growth inhibition [2] of -11.7% and a growth inhibition [3] of -30.8%. The growth inhibition [4] was 8%, the growth inhibition [5] was -12.5% and the growth inhibition [6] was -1.45%.
Work on `CCNC1CCCCC1` yielded a growth inhibition [1] of 26.3%, a growth inhibition [2] of -5.45% and a growth inhibition [3] of -14.2%. The growth inhibition [4] was 29.1%, the growth inhibition [5] was -19.1% and the growth inhibition [6] was 20.1%.
Molecule `Clc1cccc2nncc(N3CC3)c12` has a growth inhibition [1] of 2%, a growth inhibition [2] of 23.6% and a growth inhibition [3] of -17.2%. For the same molecule, the growth inhibition [4] was -6.2%, the growth inhibition [5] was -9.05% and the growth inhibition [6] was 9.25%.
`CC1=CP(=O)(OC(C)C)CC(C)=C1Cl` (configuration not stated) gave a growth inhibition [1] of 33.7%, a growth inhibition [2] of -6.9% and a growth inhibition [3] of -11.4%. It also gave a growth inhibition [4] of -9.55%, a growth inhibition [5] of -25.8% and a growth inhibition [6] of 20.8%.
In the case of `ClC1CC2CC1C1CNCC21` (configuration not stated), the growth inhibition [1] was -15.2%, the growth inhibition [2] was -14.6% and the growth inhibition [3] was -4.05%. The growth inhibition [4] was -15.8%, the growth inhibition [5] was -1.05% and the growth inhibition [6] was -21%.
In the case of `Cc1ccc2c(c1)C(=S)N1CSCC1c1nncn1-2` (configuration not stated), the growth inhibition [1] was 30.6%, the growth inhibition [2] was 30% and the growth inhibition [3] was 28.9%. The growth inhibition [4] was 20.9%, the growth inhibition [5] was 13.4% and the growth inhibition [6] was 35.8%.
For `C=CCNCC(O)c1ccccc1` (configuration not stated), the growth inhibition [1] was 13.5%, the growth inhibition [2] was -14.2% and the growth inhibition [3] was -11.8%. For the same molecule, the growth inhibition [4] was 6.7%, the growth inhibition [5] was 6.5% and the growth inhibition [6] was 4.6%.
With `O=S(=O)(c1ccccc1)N1CC1CI` (configuration not stated) the growth inhibition [1] was 3.45%, the growth inhibition [2] was 2.7% and the growth inhibition [3] was 13.9%. For the same molecule, the growth inhibition [4] was 10.6%, the growth inhibition [5] was 7.9% and the growth inhibition [6] was 1.75%.
In the case of `CNC(=O)C(Cl)Cl`, the growth inhibition [1] was 12.8%, the growth inhibition [2] was 4.85% and the growth inhibition [3] was 11.7%. The growth inhibition [4] was 0.95%, the growth inhibition [5] was -8.1% and the growth inhibition [6] was 6.15%.
`COc1ccccc1P(=S)(c1ccccc1)c1ccccc1` showed a growth inhibition [1] of 31%, a growth inhibition [2] of 24.3% and a growth inhibition [3] of 17.6%. It also gave a growth inhibition [4] of 38%, a growth inhibition [5] of 27.2% and a growth inhibition [6] of 24.2%.
With `COc1ccc(C(CC(=O)O)CC(=O)N(CCCl)CCCl)cc1C` (configuration not stated) the growth inhibition [1] was 64%, the growth inhibition [2] was 25.6% and the growth inhibition [3] was 17%. For the same molecule, the growth inhibition [4] was 27.1%, the growth inhibition [5] was 63.7% and the growth inhibition [6] was 24.4%.
Work on `O=Cc1ccccc1O.O=Cc1ccccc1O.O=Cc1ccccc1O.[La]` yielded a growth inhibition [1] of -1.05%, a growth inhibition [2] of -6.95% and a growth inhibition [3] of 4.7%. For the same molecule, the growth inhibition [4] was -10.1%, the growth inhibition [5] was 4.8% and the growth inhibition [6] was 16.9%.
For `C[N+](C)=C(Cl)Cl`, the growth inhibition [1] was 1.75%, the growth inhibition [2] was -30.1% and the growth inhibition [3] was -8.1%. For the same molecule, the growth inhibition [4] was 4.15%, the growth inhibition [5] was -7.85% and the growth inhibition [6] was -12.9%.
Work on `ClCCN(CCCl)c1ccc(/C=N/c2nc(-c3ccccc3)cs2)cc1` yielded a growth inhibition [1] of 45.6%, a growth inhibition [2] of 27.9% and a growth inhibition [3] of 65.4%. For the same molecule, the growth inhibition [4] was 47.4%, the growth inhibition [5] was -1.75% and the growth inhibition [6] was 60.9%.
With `C[As](C)(=S)[As](C)(C)=S` the growth inhibition [1] was 77.3% (active), the growth inhibition [2] was 50.1% and the growth inhibition [3] was 65.2%. For the same molecule, the growth inhibition [4] was 27.6%, the growth inhibition [5] was 66.7% and the growth inhibition [6] was 69.9%.
In the case of `O=C(O)CCCc1ccc(N(CCCl)OCCCl)cc1`, the growth inhibition [1] was -21.1%, the growth inhibition [2] was -3.3% and the growth inhibition [3] was 16.7%. It also gave a growth inhibition [4] of 10.2%, a growth inhibition [5] of 13.3% and a growth inhibition [6] of -0.25%.
Work on `Cc1ccc(NN=O)nc1` yielded a growth inhibition [1] of -13.9%, a growth inhibition [2] of 3.15% and a growth inhibition [3] of -3.9%. For the same molecule, the growth inhibition [4] was 15.2%, the growth inhibition [5] was -10.6% and the growth inhibition [6] was -13.8%.
`CCOC(=O)C(Cc1ccc(N(CCCl)CCCl)cc1)NC(=O)C(CCC(=O)O)NC(=O)C(Cc1ccc(O)cc1)NC(=O)C(CCCC(=O)O)NC(=O)C(N)Cc1ccc(O)cc1` (configuration not stated) (H-Y[Aad]YE[ξPhe(4-N(CH2CH2Cl)2)]-OEt; configuration not given here) gave a growth inhibition [1] of 7.7%, a growth inhibition [2] of 13.9% and a growth inhibition [3] of -6.5%. For the same molecule, the growth inhibition [4] was 14.8%, the growth inhibition [5] was 8.05% and the growth inhibition [6] was 30.3%.
With `N/C(=N\N=C\c1ccc(O)cc1O)N[N+](=O)[O-]` the growth inhibition [1] was 12.2%, the growth inhibition [2] was -0.85% and the growth inhibition [3] was -3.45%. The growth inhibition [4] was -41.7%, the growth inhibition [5] was 3.65% and the growth inhibition [6] was 4.1%.
Molecule `CCC1CCC2CCCC(C)N12` (configuration not stated) has a growth inhibition [1] of 9.05%, a growth inhibition [2] of 4.25% and a growth inhibition [3] of -3.2%. It also gave a growth inhibition [4] of 1.5%, a growth inhibition [5] of 8.2% and a growth inhibition [6] of 7.75%.
For `CCCCCCCCCCC(O)[C@H]1CCC(C2CC[C@H]([C@H](O)CCCCCCCCCCC(O)CC3=CC(C)OC3=O)O2)O1` (some centres not stated), the growth inhibition [1] was 2.15%, the growth inhibition [2] was -5.15% and the growth inhibition [3] was -13.3%. For the same molecule, the growth inhibition [4] was -10.7%, the growth inhibition [5] was 0.85% and the growth inhibition [6] was 5.2%.
For `O=c1c(O)c(-c2ccccc2)oc2ccccc12.[Zr]`, the growth inhibition [1] was -22.1%, the growth inhibition [2] was -6.65% and the growth inhibition [3] was -7.7%. The growth inhibition [4] was 18.4%, the growth inhibition [5] was 22.4% and the growth inhibition [6] was -7.75%.
In the case of `CN(CCC#N)c1ccc(C=C(C#N)C#N)cc1`, the growth inhibition [1] was 7.25%, the growth inhibition [2] was 11.3% and the growth inhibition [3] was 7.65%. For the same molecule, the growth inhibition [4] was 8.05%, the growth inhibition [5] was 24.7% and the growth inhibition [6] was 5.65%.
`[C-]#[O+].[C-]#[O+].[C-]#[O+].[Cr].c1ccc([PH+](CC[As](c2ccccc2)c2ccccc2)CC[As](c2ccccc2)c2ccccc2)cc1` gave a growth inhibition [1] of 5.45%, a growth inhibition [2] of -7.65% and a growth inhibition [3] of 27.7%. The growth inhibition [4] was 2.6%, the growth inhibition [5] was 11.1% and the growth inhibition [6] was 38.9%.
In the case of `O=[N+]([O-])c1ccc(Cl)c(OCCCOc2ccc(S(=O)(=O)F)cc2)c1`, the growth inhibition [1] was -8.7%, the growth inhibition [2] was -6.9% and the growth inhibition [3] was 8.05%. For the same molecule, the growth inhibition [4] was 3.7%, the growth inhibition [5] was -3.75% and the growth inhibition [6] was 7.85%.

— PubChem BioAssay (NCI)
